According to PubChem BioAssay (NCI):
The panel holds about 79,000 compounds, 15% with a hit somewhere; the sample as a whole holds those more often. Activity calls are given as the source filed them. Rule as the data show it: active = growth inhibition above about 70%; inactive = the rest.

Legend:
[1] = NCI Yeast Anticancer Drug Screen. Data for the rad52 strain (AID 147);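 also: 0% = growth of vehicle-treated control cultures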; settings: S. cerevisiae rad52 mutant growth inhibition, active compounds read high
How it was run: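 Screen used a yeast mutant impaired in DNA repair. After compound exposure, growth was measured. Values reflect inhibition compared with vehicle-treated cells.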

[2] = NCI Yeast Anticancer Drug Screen. Data for the wt1 strain (AID 149);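 also: 0% = growth of vehicle-treated wt1 cultures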; settings: S. cerevisiae wt1 strain (SPY 50644) growth inhibition, active compounds read high
How it was run: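 Each compound is tested on wt1 yeast and the loss of growth versus vehicle gives the inhibition value.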

[3] = NCI Yeast Anticancer Drug Screen. Data for the rad50EPP+ strain (AID 151);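 also: 0% = growth of vehicle-treated control cultures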; settings: S. cerevisiae rad50 mutant strain, active compounds read high
How it was run: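 Exposing the rad50EPP+ strain to each compound, growth was compared with vehicle-only cultures to give inhibition.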

[4] = NCI Yeast Anticancer Drug Screen. Data for the mgt1 strain (AID 153); settings: S. cerevisiae mgt1 mutant growth inhibition, active compounds read high
How it was run: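 Genetically defined yeast (mgt1) treated with compound; inhibition of growth expressed against vehicle-treated controls.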

[5] = NCI Yeast Anticancer Drug Screen. Data for the rad50 strain (AID 155);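 also: 0% = growth of vehicle-only cultures of the same strain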; settings: S. cerevisiae rad50 strain growth inhibition, active compounds read high
How it was run: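 Vehicle-treated cultures provide the reference for the growth inhibition reported for compound-exposed, repair-deficient yeast.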

[6] = NCI Yeast Anticancer Drug Screen. Data for the mec2-1 strain (AID 157); settings: S. cerevisiae mec2-1 strain, active compounds read high
How it was run: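 Readout is yeast growth inhibition, normalised to vehicle-treated controls, in the mec2-1 strain exposed to compound.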

[7] = NCI Yeast Anticancer Drug Screen. Data for the rad14 strain (AID 159);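 also: 0% = growth of vehicle-treated control cultures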; settings: S. cerevisiae rad14 strain growth inhibition, active compounds read high
How it was run: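 Inhibition of growth is reported for a repair-deficient yeast mutant following compound treatment, calculated relative to cultures that received vehicle.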

[8] = NCI Yeast Anticancer Drug Screen. Data for the sgs1 mgt1 strain (AID 161);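 also: 0% = growth of cultures given vehicle only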; settings: S. cerevisiae sgs1 mgt1 strain, active compounds read high
How it was run: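 Percent growth inhibition was derived by comparing compound-exposed mutant yeast with vehicle-exposed cultures. The strain carries alterations in DNA damage repair.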

[9] = NCI Yeast Anticancer Drug Screen. Data for the CLN2oe strain (AID 163);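 also: 0% = growth of vehicle-only control cultures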; settings: S. cerevisiae CLN2oe strain, active compounds read high
How it was run: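 Values reflect how much compound exposure reduced yeast growth, referenced to vehicle-exposed cells. Assay organism is a strain with a defined genetic change affecting cell-cycle control.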

[10] = NCI Yeast Anticancer Drug Screen. Data for the cln2 rad14 strain (AID 165);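 also: 0% = growth equal to vehicle treated cultures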; settings: S. cerevisiae cln2 rad14 strain, active compounds read high
How it was run: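 Relative to vehicle controls, growth inhibition of compound-treated cln2 rad14 yeast was recorded.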

[11] = NCI Yeast Anticancer Drug Screen. Data for the bub3 strain (AID 167); settings: S. cerevisiae bub3 mutant strain, active compounds read high
How it was run: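 Mutant yeast screening strain plus compound; vehicle-treated cultures serve as the 0% inhibition reference.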

[12] = NCI Yeast Anticancer Drug Screen. Data for the wt2 strain (AID 169); settings: S. cerevisiae wt2 strain growth inhibition, active compounds read high
How it was run: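 Values express reduction in yeast growth under compound treatment, referenced to vehicle-treated cells.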

[13] = NCI Yeast Anticancer Drug Screen. Data for the mlh1 strain (AID 171);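 also: 0% = growth of vehicle-treated control cultures of the same strain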; settings: S. cerevisiae mlh1 strain growth inhibition, active compounds read high
How it was run: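 Steps: expose the defined-mutant yeast strain to compound; expose a parallel culture to vehicle; measure growth; express compound effect as inhibition relative to the vehicle culture.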

[14] = NCI Yeast Anticancer Drug Screen. Data for the sgs1 strain (AID 173);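 also: 0% = growth of vehicle-only control cultures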; settings: S. cerevisiae sgs1 mutant, active compounds read high
How it was run: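 Treat defined-mutant yeast with compound; measure growth; calculate inhibition relative to vehicle-treated cells.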

[15] = NCI Yeast Anticancer Drug Screen. Data for the mlh1 rad18 strain (AID 175); settings: S. cerevisiae mlh1 rad18 strain growth inhibition, active compounds read high
How it was run: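 Test agents were incubated with a yeast strain of defined genotype (DNA damage repair defect). Inhibition of growth was derived by comparison with vehicle-exposed cultures.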

[16] = NCI Yeast Anticancer Drug Screen. Data for the rad18 strain (AID 177); settings: S. cerevisiae rad18 mutant growth inhibition, active compounds read high
How it was run: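 A genetically defined yeast mutant impaired in DNA damage repair was treated with test compounds, then its growth was measured against cultures receiving vehicle alone.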

[17] = at 5.0 µM (retest, dose inferred, filed as 0.5)
[18] = at 50.0 µM (retest, dose inferred, filed as 5.0)

Measured: growth inhibition

O=C1Nc2ccccc2/C1=C/COc1ccccc1
inactive: [1]; at 1.2 µM 1% | [1]; at 3.7 µM 8% | [1]; at 11.0 µM 27% | [2]; at 1.2 µM -1% | [2]; at 3.7 µM -1% | [2]; at 11.0 µM 9% | [2]; at 33.0 µM 62% | [3]; at 1.2 µM 21% | [3]; at 3.7 µM 58% | [4]; at 1.2 µM -1% | [4]; at 3.7 µM 1% | [4]; at 11.0 µM 19% | [5]; at 1.2 µM 2% | [5]; at 3.7 µM 4% | [5]; [17] 28% | [5]; at 11.0 µM 20% | [6]; at 1.2 µM -2% | [6]; at 3.7 µM 6% | [6]; [17] 13% | [6]; at 11.0 µM 23% | [7]; at 1.2 µM 0% | [7]; at 3.7 µM 5% | [7]; at 11.0 µM 20% | [8]; [17] 26% | [9]; at 1.2 µM 0% | [9]; at 3.7 µM 2% | [9]; at 11.0 µM 15% | [9]; at 33.0 µM 39% | [10]; [17] 7% | [11]; at 1.2 µM -3% | [11]; at 3.7 µM 0% | [11]; [17] 2% | [11]; at 11.0 µM 13% | [12]; at 1.2 µM -2% | [12]; at 3.7 µM 1% | [12]; at 11.0 µM 15% | [13]; at 1.2 µM -4% | [13]; at 3.7 µM -1% | [13]; at 11.0 µM 17% | [14]; at 1.2 µM 1% | [14]; at 3.7 µM 11% | [14]; at 11.0 µM 45% | [15]; [17] 20% | [16]; at 1.2 µM 0% | [16]; at 3.7 µM 4% | [16]; at 11.0 µM 16%
active: [1]; at 33.0 µM 90% | [1]; at 100.0 µM 98% | [2]; at 100.0 µM 97% | [3]; at 11.0 µM 92% | [3]; at 33.0 µM 97% | [3]; at 100.0 µM 98% | [4]; at 33.0 µM 93% | [4]; at 100.0 µM 99% | [5]; at 33.0 µM 71% | [5]; [18] 99% | [5]; at 50.0 µM 99.5% | [5]; at 100.0 µM 98% | [6]; at 33.0 µM 97% | [6]; [18] 99% | [6]; at 50.0 µM 99.5% | [6]; at 100.0 µM 99% | [7]; at 33.0 µM 97% | [7]; at 100.0 µM 99% | [8]; [18] 99% | [8]; at 50.0 µM 99.6% | [9]; at 100.0 µM 98% | [10]; [18] 99% | [10]; at 50.0 µM 98.2% | [11]; at 33.0 µM 96% | [11]; [18] 99% | [11]; at 50.0 µM 99.8% | [11]; at 100.0 µM 98% | [12]; at 33.0 µM 88% | [12]; at 100.0 µM 99% | [13]; at 33.0 µM 89% | [13]; at 100.0 µM 99% | [14]; at 33.0 µM 98% | [14]; at 100.0 µM 99% | [15]; [18] 99% | [15]; at 50.0 µM 99.5% | [16]; at 33.0 µM 81% | [16]; at 100.0 µM 98%

CSC(=S)N/N=C(\C)c1cccc(C)n1
active: [1]; at 100.0 µM 97% | [2]; at 100.0 µM 99% | [3]; at 100.0 µM 98% | [4]; at 100.0 µM 98% | [5]; at 33.0 µM 93% | [5]; [18] 99% | [5]; at 50.0 µM 99.4% | [5]; at 100.0 µM 98% | [6]; [18] 99% | [6]; at 50.0 µM 99.4% | [6]; at 100.0 µM 98% | [7]; at 100.0 µM 98% | [8]; [18] 99% | [8]; at 50.0 µM 99.3% | [9]; at 100.0 µM 97% | [10]; [18] 98% | [10]; at 50.0 µM 99.2% | [11]; [18] 99% | [11]; at 50.0 µM 99.2% | [11]; at 100.0 µM 98% | [12]; at 100.0 µM 99% | [13]; at 100.0 µM 99% | [14]; at 100.0 µM 99% | [15]; [18] 99% | [15]; at 50.0 µM 99.2% | [16]; at 33.0 µM 75% | [16]; at 100.0 µM 96%
inactive: [1]; at 1.2 µM -3% | [1]; at 3.7 µM -5% | [1]; at 11.0 µM -8% | [1]; at 33.0 µM 47% | [2]; at 1.2 µM -4% | [2]; at 3.7 µM -7% | [2]; at 11.0 µM -4% | [2]; at 33.0 µM 19% | [3]; at 1.2 µM -3% | [3]; at 3.7 µM -3% | [3]; at 11.0 µM -3% | [3]; at 33.0 µM 5% | [4]; at 1.2 µM -7% | [4]; at 3.7 µM -11% | [4]; at 11.0 µM -10% | [4]; at 33.0 µM 39% | [5]; at 1.2 µM -4% | [5]; at 3.7 µM 2% | [5]; [17] -6% | [5]; at 11.0 µM 11% | [6]; at 1.2 µM -6% | [6]; at 3.7 µM -13% | [6]; [17] 28% | [6]; at 11.0 µM -10% | [6]; at 33.0 µM 62% | [7]; at 1.2 µM -8% | [7]; at 3.7 µM 6% | [7]; at 11.0 µM -5% | [7]; at 33.0 µM 44% | [8]; [17] 23% | [9]; at 1.2 µM -24% | [9]; at 3.7 µM -24% | [9]; at 11.0 µM -15% | [9]; at 33.0 µM 21% | [10]; [17] 59% | [11]; at 1.2 µM -14% | [11]; at 3.7 µM -20% | [11]; [17] 19% | [11]; at 11.0 µM 9% | [11]; at 33.0 µM 34% | [12]; at 1.2 µM -6% | [12]; at 3.7 µM -6% | [12]; at 11.0 µM -5% | [12]; at 33.0 µM 63% | [13]; at 1.2 µM -11% | [13]; at 3.7 µM -1% | [13]; at 11.0 µM -6% | [13]; at 33.0 µM 29% | [14]; at 1.2 µM -3% | [14]; at 3.7 µM -5% | [14]; at 11.0 µM -4% | [14]; at 33.0 µM 57% | [15]; [17] 20% | [16]; at 1.2 µM -5% | [16]; at 3.7 µM -5% | [16]; at 11.0 µM 10%
